Our source for the outcome and AC50 values is PubChem BioAssay (EPA / NIEHS).

For assay [1], the target named is human Peroxisome Proliferator-activated Receptor delta (PPARd), PPARD (gene 5467) (UniProt Q03181). Kind of assay: ATG_PPARd_TRANS: Attagene TRANS-FACTORIAL HepG2 Assay for human Peroxisome Proliferator-activated Receptor delta (PPARd) (AID 2283002). The method, boiled down: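 Read-out: reporter mRNA induction, quantified by fluorescent RT-PCR products resolved by capillary electrophoresis. Human HepG2 liver cells carried transiently transfected Gal4-UAS reporter constructs with chimeric NR-Gal4 fusions. Cells were dosed for 24 h; DMSO served as baseline.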

The target of assay [2] is Peroxisome proliferator-activated receptor gamma (Homo sapiens) (UniProt P37231). Kind of assay: ATG_PPARg_TRANS: Attagene TRANS-FACTORIAL HepG2 Assay for human Peroxisome Proliferator-activated Receptor-gamma (PPARg) (AID 2283007). The method, boiled down:
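Transient transfection of HepG2 with GAL4-UAS-driven reporter units; chemical dosing 24 h; total RNA → oligo(dT) RT → PCR with reporter primers → 6-FAM primer extension → HpaI digest 2 h 37 C → capillary electrophoresis. Positive direction vs DMSO.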

Assay [3] has as its target Nuclear receptor subfamily 1 group I member 2 (Homo sapiens) (UniProt O75469). Kind of assay: ATG_PXR_TRANS: Attagene TRANS-FACTORIAL HepG2 Assay for human Pregnane X Receptor (PXR) (AID 2283008). The essentials: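 Multiplexed TRANS reporter panel in HepG2; this component tracks PXR-Gal4-driven reporter mRNA after 24 h dosing, measured by RT-PCR with capillary electrophoresis fluorescence, fitted against DMSO.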

Assay [4] addresses Retinoic acid receptor alpha (Homo sapiens) (UniProt P10276). Kind of assay: ATG_RARa_TRANS: Attagene TRANS-FACTORIAL HepG2 Assay for human Retinoic Acid Receptor alpha (RARa) (AID 2283005). The essentials: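 HepG2 transiently transfected with multiplex GAL4-UAS reporter units including a human RARa–GAL4 chimera; 24 h compound exposure. Reporter mRNA quantified by RT-PCR, 6-FAM labeling and capillary electrophoresis; gain of signal versus DMSO.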

Assay [5] deals with human Retinoic Acid Receptor gamma (RARg), RARG (gene 5916) (UniProt P13631). Kind of assay: ATG_RARg_TRANS: Attagene TRANS-FACTORIAL HepG2 Assay for human Retinoic Acid Receptor gamma (RARg) (AID 2283009). The method, boiled down:
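Readout: reporter transcript levels via RT-PCR, 6-FAM primer-extension labelling, HpaI digestion and capillary electrophoresis. Cells: HepG2 carrying transfected RARg-GAL4 chimera plus UAS reporter set. Dosing 24 h; DMSO negative control.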

Assay [6] concerns the target human Retinoic Acid Receptor beta (RARb), RARB (gene 5915) (UniProt P10826). Briefly: ATG_RARb_TRANS: Attagene TRANS-FACTORIAL HepG2 Assay for human Retinoic Acid Receptor beta (AID 2283004). The essentials: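 Readout is reporter mRNA induction: RNA reverse-transcribed, PCR-amplified, FAM-labelled, HpaI-cut and resolved by capillary electrophoresis. Transiently transfected HepG2 cells carrying exogenous NR–Gal4 chimeras were dosed for 24 h; activity fitted upward relative to DMSO.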

Records with an inconclusive call do not appear. Activity calls are given as the source filed them. The calls were made as follows: active = hit-call score of the fitted dose curve at least 0.9, where 1 is the maximum; inconclusive = response in the unintended direction; inactive = score below 0.9. Peptide text beside a SMILES is read from it.

Peroxisome proliferator-activated receptor gamma (Homo sapiens), sequence (P37231 whole entry, looked up, the tested form may be a part): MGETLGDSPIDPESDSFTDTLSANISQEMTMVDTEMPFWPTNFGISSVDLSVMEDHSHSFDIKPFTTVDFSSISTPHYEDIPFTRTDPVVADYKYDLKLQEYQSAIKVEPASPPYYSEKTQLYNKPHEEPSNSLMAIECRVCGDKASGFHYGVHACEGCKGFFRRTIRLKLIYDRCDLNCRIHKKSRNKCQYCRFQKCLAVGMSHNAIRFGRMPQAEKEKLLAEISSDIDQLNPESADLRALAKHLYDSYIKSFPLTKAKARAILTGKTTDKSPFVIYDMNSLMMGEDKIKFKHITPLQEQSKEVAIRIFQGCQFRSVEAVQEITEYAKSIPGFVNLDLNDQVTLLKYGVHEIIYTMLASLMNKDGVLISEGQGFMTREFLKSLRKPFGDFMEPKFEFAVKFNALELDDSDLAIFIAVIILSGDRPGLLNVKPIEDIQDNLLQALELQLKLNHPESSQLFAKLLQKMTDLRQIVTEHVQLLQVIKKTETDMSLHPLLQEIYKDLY
Retinoic acid receptor alpha (Homo sapiens), sequence (P10276 whole entry, looked up, the tested form may be a part): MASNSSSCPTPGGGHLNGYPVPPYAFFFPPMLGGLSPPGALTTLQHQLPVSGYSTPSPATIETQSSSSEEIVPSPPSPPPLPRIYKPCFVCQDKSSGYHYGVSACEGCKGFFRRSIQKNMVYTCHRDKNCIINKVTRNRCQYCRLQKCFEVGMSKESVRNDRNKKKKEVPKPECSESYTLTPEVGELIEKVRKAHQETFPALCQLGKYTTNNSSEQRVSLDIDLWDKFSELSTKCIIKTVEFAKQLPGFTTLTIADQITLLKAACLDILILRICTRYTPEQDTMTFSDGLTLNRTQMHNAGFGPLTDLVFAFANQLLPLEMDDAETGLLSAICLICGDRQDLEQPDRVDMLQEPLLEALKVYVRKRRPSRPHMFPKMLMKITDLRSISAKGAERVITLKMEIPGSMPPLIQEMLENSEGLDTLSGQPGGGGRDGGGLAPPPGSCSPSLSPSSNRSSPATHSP
human Retinoic Acid Receptor gamma (RARg), RARG (gene 5916), sequence (P13631 whole entry, looked up, the tested form may be a part): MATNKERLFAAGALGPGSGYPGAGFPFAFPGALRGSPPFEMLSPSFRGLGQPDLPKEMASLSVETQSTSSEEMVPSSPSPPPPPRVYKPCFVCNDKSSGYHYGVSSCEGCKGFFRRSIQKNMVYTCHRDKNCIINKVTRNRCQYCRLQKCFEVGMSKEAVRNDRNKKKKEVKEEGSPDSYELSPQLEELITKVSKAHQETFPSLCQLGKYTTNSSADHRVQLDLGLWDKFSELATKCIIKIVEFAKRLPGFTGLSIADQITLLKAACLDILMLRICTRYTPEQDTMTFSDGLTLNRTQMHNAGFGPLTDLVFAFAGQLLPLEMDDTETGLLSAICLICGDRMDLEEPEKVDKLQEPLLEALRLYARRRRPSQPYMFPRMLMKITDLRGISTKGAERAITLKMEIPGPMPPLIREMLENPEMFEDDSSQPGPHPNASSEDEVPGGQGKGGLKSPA
Nuclear receptor subfamily 1 group I member 2 (Homo sapiens), sequence (O75469 whole entry, looked up, the tested form may be a part): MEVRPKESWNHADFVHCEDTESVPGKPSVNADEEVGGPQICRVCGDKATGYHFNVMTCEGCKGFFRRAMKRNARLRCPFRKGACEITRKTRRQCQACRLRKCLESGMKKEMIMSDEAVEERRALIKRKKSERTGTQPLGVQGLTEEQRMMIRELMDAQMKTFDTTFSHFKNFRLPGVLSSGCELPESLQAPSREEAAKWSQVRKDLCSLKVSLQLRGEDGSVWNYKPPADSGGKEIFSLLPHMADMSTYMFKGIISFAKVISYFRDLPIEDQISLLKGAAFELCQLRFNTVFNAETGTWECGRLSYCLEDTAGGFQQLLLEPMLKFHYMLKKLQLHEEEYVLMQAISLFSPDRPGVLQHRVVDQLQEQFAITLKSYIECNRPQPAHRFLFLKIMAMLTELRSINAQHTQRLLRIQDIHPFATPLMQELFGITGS
human Retinoic Acid Receptor beta (RARb), RARB (gene 5915), sequence (P10826 whole entry, looked up, the tested form may be a part): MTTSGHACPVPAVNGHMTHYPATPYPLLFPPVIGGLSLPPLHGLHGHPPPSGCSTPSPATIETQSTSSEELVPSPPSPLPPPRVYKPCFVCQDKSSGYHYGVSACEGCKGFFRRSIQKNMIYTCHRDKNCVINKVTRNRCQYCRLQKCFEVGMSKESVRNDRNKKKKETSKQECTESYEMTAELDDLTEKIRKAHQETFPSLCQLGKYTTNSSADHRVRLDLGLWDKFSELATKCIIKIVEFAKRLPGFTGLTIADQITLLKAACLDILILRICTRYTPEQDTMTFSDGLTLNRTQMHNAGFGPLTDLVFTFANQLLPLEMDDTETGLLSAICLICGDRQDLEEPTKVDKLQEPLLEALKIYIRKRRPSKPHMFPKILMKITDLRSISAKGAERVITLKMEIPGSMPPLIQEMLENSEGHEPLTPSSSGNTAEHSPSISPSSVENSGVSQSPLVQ
human Peroxisome Proliferator-activated Receptor delta (PPARd), PPARD (gene 5467), sequence (Q03181 whole entry, looked up, the tested form may be a part): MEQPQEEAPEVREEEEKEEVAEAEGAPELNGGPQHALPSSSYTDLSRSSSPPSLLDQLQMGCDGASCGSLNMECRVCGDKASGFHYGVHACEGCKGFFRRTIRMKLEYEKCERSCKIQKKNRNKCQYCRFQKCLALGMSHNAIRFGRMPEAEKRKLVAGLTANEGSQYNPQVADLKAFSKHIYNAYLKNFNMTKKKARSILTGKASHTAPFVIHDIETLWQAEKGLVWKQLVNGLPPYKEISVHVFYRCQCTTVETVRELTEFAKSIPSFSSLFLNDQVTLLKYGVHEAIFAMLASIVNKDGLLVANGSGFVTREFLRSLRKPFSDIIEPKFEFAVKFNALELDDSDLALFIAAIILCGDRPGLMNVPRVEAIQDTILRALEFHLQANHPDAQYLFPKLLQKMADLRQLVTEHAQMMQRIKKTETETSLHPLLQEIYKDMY

As to `CCCCc1ccc(Cl)cc1`, the molecule was classed as inactive in assay [1], in assay [2] and in assay [3].

On to `COc1cc(O)c(C(=O)c2ccccc2)cc1S(=O)(=O)O`, for which the outcome in assay [1], in assay [2] and in assay [3] was inactive.

As for `C=C(C)C1CC=C(C)C(OC(C)=O)C1` (stereo unspecified), the result in assay [1], in assay [4], in assay [2], in assay [3] and in assay [5] was inactive.

As for `CC(C)(CO)C(O)C(=O)NCCCO` (stereo unspecified), the molecule was called inactive in assay [1] and in assay [2].

The term AC50 denotes the concentration at which the activity in the assay is half-maximal. On to `CC(C)(C)NC(=O)[C@H]1CC[C@H]2[C@@H]3CC[C@H]4NC(=O)C=C[C@]4(C)[C@H]3CC[C@]12C`, for which the molecule was called inactive in assay [1]. Moreover, the AC50 in assay [3] is 19.8 µM (active).

Consider `CCCCCCCCCC(C)=O`, for which the molecule was classed as inactive in assay [1], in assay [2] and in assay [3].

As for `CCCCC(CC)COS(=O)(=O)O` (stereo unspecified), the molecule was called inactive in assay [1] and in assay [3].

In the case of `CC1CCC(C(C)(C)S)C(=O)C1` (stereo unspecified), the molecule was called inactive in assay [1]. For the same molecule, the AC50 is 81.1 µM (active) in assay [2] and 1.89 µM (active) in assay [3].

For the molecule `CCCCCCCCCCCCCc1ccccc1`, the call in assay [1], in assay [2] and in assay [3] was inactive.

For `CCC(=O)C1CC(C(C)C)CC=C1C` (stereo unspecified), the molecule was classed as inactive in assay [1], in assay [4] and in assay [5]. The AC50 is 58.3 µM (active) in assay [2] and 3.16 µM (active) in assay [3].

As for `Cc1noc(NS(=O)(=O)c2ccc(N)cc2)c1C`, the outcome in assay [6] and in assay [4] was inactive.

For `C=Cc1ccc(OC(C)=O)cc1`, the result in assay [1], in assay [6], in assay [2] and in assay [3] was inactive.

Turning to `CC1=C(O)C(=O)C(C)O1` (stereo unspecified), the result in assay [1], in assay [6], in assay [4] and in assay [5] was inactive.

On to `CCOC(=O)CC(=O)c1ccccc1`, for which the call in assay [1], in assay [2] and in assay [3] was inactive.

Take `COc1nccnc1CC(C)C`: the molecule was called inactive in assay [1], in assay [6] and in assay [3].

For `CC(C)(C)C1CCC(=O)CC1`, the outcome in assay [1] and in assay [3] was inactive.

`CCCCOC(=O)C(C)CC` (stereo unspecified): the result in assay [1] and in assay [3] was inactive.

With `CC(C)c1cc(C(C)C)cc(C(C)C)c1`, the result in assay [1], in assay [4] and in assay [2] was inactive. For the same molecule, the AC50 in assay [3] was 26.9 µM (active).

With `Cc1ccc(S(=O)(=O)N=C=O)cc1`, the molecule was classed as inactive in assay [1], in assay [2] and in assay [3].

`CCC[Si](OC)(OC)OC`: the outcome in assay [1], in assay [6], in assay [4], in assay [3] and in assay [5] was inactive.

Consider `N#Cc1ccc(C(c2ccc(C#N)cc2)n2cncn2)cc1`, for which the molecule was called inactive in assay [1], in assay [2], in assay [3] and in assay [5].

Take `N#Cc1ccc(C2CCCc3cncn32)cc1` (stereo unspecified): the call in assay [1], in assay [6], in assay [2] and in assay [3] was inactive.

Regarding `CC(=O)/C=C/C1C(C)=CCCC1(C)C` (stereo unspecified), the values for the AC50 in assay [2] and in assay [3] were 42.1 µM (active) and 2.79 µM (active), respectively.

`O=C(Cl)c1ccc(C(=O)Cl)cc1`: the result in assay [6] and in assay [3] was inactive.

As for `COC(=O)[C@H](Cc1ccccc1)NC(=O)[C@@H](N)CC(=O)O` (H-Asp-Phe-OMe), the call in assay [6], in assay [4], in assay [2], in assay [3] and in assay [5] was inactive.

For `CCOc1ccc(NC(N)=O)cc1`, the call in assay [4] and in assay [2] was inactive.

`CC1(C)[C@@H]2CC[C@@]1(C)C(=O)C2`: the molecule was called inactive in assay [4], in assay [3] and in assay [5].

`CC(=O)CC(=O)Nc1ccccc1C`: the result in assay [5] was inactive.

`CCCCNS(=O)(=O)c1ccccc1`: the molecule was called inactive in assay [2] and in assay [3].

Regarding `COc1cc(C)ccc1O`, the molecule was classed as inactive in assay [4], in assay [2] and in assay [3].

For `NNS(=O)(=O)c1ccc(Oc2ccc(S(=O)(=O)NN)cc2)cc1`, the call in assay [2] and in assay [3] was inactive.

For the molecule `CCCCC1CCC(=O)O1` (stereo unspecified), the result in assay [6], in assay [4], in assay [2] and in assay [5] was inactive. Moreover, the AC50 in assay [3] is 41.4 µM (active).

For the molecule `Cc1cccc(C(C)(C)C)c1O`, the result in assay [6], in assay [4] and in assay [2] was inactive. Moreover, in assay [3], the AC50 was 19.9 µM (active).

Turning to `CCCCC(=O)O`, the result in assay [6] and in assay [4] was inactive.

Take `CC1=CCC(C(C)C)C=C1` (stereo unspecified): the call in assay [2] was inactive. In addition, in assay [3], the AC50 was 7.16 µM (active).

For `CCCCCCO`, the molecule was called inactive in assay [2] and in assay [3].

`CCc1cccc(CC)c1`: the result in assay [4] and in assay [2] was inactive.

Turning to `CCN1CCCC1=O`, the molecule was called inactive in assay [2] and in assay [3].

In the case of `O=C(O)CCCC(=O)O`, the outcome in assay [2] and in assay [3] was inactive.

Regarding `N=C1C=CC(=C(c2ccc(N)cc2)c2ccc(N)cc2)C=C1`, in assay [2], the AC50 is 31.9 µM (active). Moreover, the molecule was called inactive in assay [3].

Consider `CC(C)(C)N`, for which the call in assay [2] and in assay [3] was inactive.

For the molecule `CCCCOCC(C)O` (stereo unspecified), the molecule was called inactive in assay [2], in assay [3] and in assay [5].

`C=C1C[C@H]2[C@@H]3C=C(C)C4=CC(=O)CC[C@]4(C)[C@H]3CC[C@]2(C)[C@@]1(OC(C)=O)C(C)=O`: in assay [3], the molecule was classed as inactive.

For the molecule `CC(C)(c1ccccc1)c1ccc(Nc2ccc(C(C)(C)c3ccccc3)cc2)cc1`, the outcome in assay [2] and in assay [3] was inactive.

With `Cn1ccnc1`, in assay [4], the call was inactive.

For `CCCCNC(=S)NCCCC`, the outcome in assay [6], in assay [2], in assay [3] and in assay [5] was inactive.

On to `CC1CCC(=O)C1=O` (stereo unspecified), for which the call in assay [6], in assay [2] and in assay [3] was inactive.

Consider `COCC(=O)O`, for which the molecule was called inactive in assay [4] and in assay [2].

As to `CCCCCCOc1ccc(N)cc1`, the molecule was called inactive in assay [2] and in assay [3].

Consider `CO[Si](C)(C)OC`, for which the outcome in assay [6], in assay [2] and in assay [3] was inactive.

As for `C=Cc1cccc(C)c1`, the molecule was called inactive in assay [2] and in assay [3].

With `CCCC(CC)c1ccccc1` (stereo unspecified), the molecule was called inactive in assay [2] and in assay [3].

Turning to `CC(=O)OC1CCCCC1`, the molecule was classed as inactive in assay [4], in assay [3] and in assay [5].
